In paper PMC7862700, “An all-to-all approach to the identification of sequence-specific readers for epigenetic DNA modifications on cytosine” one finds binding signal data, which are given here for 1 sequence.

Common to all, as to experiment: DAPPL (digital affinity profiling via proximity ligation, sequencing); 10 mM Tris-HCl pH 7.5, 50 mM NaCl, 1 mM DTT, 4% glycerol, room temperature, 30 min; GST-TFs on glutathione beads, 16-mer random dsDNA library, 0.1% formaldehyde crosslink after washing; high values mean tight binding
Holding throughout (details): protein: recombinant; tags: N-terminal GST; dsDNA, one strand shown

The target of one experiment is T1, FLI1 (Homo sapiens, UniProt Q01543 1-452).
T1 sequence: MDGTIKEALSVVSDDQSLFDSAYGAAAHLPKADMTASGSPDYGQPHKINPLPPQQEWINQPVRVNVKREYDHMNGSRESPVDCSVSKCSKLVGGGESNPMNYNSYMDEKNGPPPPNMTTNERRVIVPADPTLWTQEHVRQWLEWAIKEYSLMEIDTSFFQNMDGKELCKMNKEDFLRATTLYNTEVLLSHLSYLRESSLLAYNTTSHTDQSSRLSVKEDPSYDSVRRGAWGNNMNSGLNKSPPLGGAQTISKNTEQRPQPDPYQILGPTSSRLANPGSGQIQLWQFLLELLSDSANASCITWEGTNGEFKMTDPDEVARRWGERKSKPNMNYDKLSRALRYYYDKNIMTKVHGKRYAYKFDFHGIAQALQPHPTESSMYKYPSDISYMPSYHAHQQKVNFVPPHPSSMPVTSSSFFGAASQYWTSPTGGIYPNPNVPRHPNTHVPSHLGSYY
A digest of the protocol: (§1)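 Each value of binding signal is a hexamer's read frequency for a factor divided by the same hexamer's frequency in the tag-only sample. Barcoded, bead-captured GST fusions of human transcription factors made in yeast were pooled with that sample and incubated with 200 nmole of a random double-stranded 16-mer DNA library in Tris/NaCl/DTT/glycerol buffer at room temperature for 30 min. Washing, 0.1% formaldehyde crosslinking, proximity ligation, PCR and Illumina NextSeq500 sequencing followed.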

The target of a further experiment is T2, ELK1 (Homo sapiens, UniProt P19419 1-428).
T2 sequence: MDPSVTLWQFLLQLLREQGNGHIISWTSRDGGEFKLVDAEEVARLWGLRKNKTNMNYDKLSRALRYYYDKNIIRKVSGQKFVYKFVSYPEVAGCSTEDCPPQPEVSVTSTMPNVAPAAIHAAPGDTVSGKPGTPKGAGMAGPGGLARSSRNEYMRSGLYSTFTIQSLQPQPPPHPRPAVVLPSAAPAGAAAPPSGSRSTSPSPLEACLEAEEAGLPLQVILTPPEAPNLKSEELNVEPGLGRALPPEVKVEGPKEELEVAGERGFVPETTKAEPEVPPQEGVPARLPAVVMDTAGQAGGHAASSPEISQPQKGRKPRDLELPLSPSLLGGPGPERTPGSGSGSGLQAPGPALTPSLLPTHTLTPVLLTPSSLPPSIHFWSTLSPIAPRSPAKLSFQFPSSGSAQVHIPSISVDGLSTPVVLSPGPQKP
In short, it runs like this:
as §1

In a further experiment the target is T3, GABPA (Homo sapiens, UniProt Q06546 1-454).
T3 sequence: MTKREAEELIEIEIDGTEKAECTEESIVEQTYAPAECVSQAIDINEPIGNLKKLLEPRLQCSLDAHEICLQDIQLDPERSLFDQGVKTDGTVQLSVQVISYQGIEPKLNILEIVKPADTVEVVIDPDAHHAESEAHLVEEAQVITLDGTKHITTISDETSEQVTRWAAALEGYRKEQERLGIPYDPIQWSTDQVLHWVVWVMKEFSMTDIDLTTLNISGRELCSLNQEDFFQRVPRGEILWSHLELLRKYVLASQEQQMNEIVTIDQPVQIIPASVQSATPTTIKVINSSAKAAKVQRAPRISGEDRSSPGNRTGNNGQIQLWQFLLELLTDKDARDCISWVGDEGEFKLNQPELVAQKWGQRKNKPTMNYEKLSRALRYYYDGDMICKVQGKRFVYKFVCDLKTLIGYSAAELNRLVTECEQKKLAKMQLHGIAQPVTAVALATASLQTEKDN
A digest of the protocol: as §1

The target in another experiment is T4, ERG (Homo sapiens, UniProt P11308 1-479).
T4 sequence: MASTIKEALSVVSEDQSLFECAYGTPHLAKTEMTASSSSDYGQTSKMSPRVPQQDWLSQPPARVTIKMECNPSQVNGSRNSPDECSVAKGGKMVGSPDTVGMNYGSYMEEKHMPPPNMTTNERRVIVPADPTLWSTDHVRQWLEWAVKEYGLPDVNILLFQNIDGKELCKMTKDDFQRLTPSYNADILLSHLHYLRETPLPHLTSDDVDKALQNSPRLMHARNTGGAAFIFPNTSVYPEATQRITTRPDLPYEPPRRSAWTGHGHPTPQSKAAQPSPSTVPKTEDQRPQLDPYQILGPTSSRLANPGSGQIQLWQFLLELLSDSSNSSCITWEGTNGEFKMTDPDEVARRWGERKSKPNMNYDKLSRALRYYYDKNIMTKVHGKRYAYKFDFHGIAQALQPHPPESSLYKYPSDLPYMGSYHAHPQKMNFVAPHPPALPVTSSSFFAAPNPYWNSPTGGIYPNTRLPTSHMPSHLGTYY
A digest of the protocol:
as §1

For the next experiment, the target named is ELF1 (Homo sapiens, UniProt P32519 1-619). In short, it runs like this:
as §1

The next experiment concerns the target T5, EHF (Homo sapiens, UniProt Q9NZC4 1-300).
T5 sequence: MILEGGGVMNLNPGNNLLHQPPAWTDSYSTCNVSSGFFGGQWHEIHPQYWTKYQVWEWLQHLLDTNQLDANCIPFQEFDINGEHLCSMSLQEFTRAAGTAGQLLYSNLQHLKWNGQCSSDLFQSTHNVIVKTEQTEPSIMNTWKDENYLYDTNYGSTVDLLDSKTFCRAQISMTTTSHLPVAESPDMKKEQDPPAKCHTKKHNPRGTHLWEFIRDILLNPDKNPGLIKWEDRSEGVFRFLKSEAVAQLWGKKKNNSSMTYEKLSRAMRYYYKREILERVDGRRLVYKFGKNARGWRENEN
In short, it runs like this:
as §1

Another experiment deals with SPIB (Homo sapiens, UniProt Q01892 1-262). A digest of the protocol: as §1
Sequence of SPIB (Q01892 whole entry): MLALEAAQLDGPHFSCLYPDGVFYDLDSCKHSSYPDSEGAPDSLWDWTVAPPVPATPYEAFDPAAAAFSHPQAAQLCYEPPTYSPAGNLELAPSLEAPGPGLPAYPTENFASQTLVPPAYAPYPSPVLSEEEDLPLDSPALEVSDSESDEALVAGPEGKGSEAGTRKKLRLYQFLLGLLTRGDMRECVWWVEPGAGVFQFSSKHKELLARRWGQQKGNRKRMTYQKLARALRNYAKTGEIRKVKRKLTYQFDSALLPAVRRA
In another experiment the target is T6, ELK3 (Homo sapiens, UniProt P41970 1-407).
T6 sequence: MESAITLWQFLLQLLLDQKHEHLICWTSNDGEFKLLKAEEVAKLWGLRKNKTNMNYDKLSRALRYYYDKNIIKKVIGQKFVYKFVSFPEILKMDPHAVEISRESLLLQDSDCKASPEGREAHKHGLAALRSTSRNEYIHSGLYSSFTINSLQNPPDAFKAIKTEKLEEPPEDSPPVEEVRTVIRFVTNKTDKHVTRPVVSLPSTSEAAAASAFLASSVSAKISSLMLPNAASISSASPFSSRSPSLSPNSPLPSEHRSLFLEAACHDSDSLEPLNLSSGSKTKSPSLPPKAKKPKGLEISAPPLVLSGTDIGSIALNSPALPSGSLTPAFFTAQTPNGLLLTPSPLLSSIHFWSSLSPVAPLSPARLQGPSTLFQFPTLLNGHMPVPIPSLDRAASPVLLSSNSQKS
In short, it runs like this: as §1

The next experiment addresses T7, ELK4 (Homo sapiens, UniProt P28324-2 1-405).
T7 sequence: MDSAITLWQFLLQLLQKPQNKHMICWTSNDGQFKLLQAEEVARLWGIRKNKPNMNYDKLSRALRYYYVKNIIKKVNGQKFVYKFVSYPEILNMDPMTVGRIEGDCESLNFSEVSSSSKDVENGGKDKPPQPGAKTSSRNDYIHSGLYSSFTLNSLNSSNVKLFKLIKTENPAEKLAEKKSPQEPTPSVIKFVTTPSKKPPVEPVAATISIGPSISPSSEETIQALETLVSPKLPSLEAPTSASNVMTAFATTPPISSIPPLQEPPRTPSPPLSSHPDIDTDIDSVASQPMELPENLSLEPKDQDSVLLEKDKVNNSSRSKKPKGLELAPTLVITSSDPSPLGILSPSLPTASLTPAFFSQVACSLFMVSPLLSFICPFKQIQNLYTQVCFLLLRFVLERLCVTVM
In short, it runs like this: as §1

Another experiment concerns the target T8, ETV2 (Homo sapiens, UniProt O00321 1-342).
T8 sequence: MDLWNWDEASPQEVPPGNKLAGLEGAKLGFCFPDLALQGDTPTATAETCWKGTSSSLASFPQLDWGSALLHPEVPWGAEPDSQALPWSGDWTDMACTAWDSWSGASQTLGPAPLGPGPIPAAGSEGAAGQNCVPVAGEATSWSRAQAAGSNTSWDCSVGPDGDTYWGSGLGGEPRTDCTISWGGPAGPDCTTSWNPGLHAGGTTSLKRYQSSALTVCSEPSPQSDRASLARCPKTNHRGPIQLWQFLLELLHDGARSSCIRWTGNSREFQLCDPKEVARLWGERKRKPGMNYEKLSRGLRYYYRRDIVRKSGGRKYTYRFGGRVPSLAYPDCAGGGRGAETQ
In short, it runs like this:
as §1

The target in another experiment is T9, ETV3L (Homo sapiens, UniProt Q6ZN32 1-361).
T9 sequence: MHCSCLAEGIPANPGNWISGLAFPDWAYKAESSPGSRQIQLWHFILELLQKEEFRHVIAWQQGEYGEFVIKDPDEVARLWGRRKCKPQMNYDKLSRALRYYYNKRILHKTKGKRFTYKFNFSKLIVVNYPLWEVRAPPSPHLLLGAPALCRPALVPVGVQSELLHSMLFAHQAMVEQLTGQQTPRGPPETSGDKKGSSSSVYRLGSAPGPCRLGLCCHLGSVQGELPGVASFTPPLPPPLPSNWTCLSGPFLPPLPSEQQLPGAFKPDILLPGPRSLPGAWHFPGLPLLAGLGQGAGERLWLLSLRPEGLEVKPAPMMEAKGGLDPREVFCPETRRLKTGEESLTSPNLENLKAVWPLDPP
A digest of the protocol:
as §1

A further experiment deals with T10, ETS2 (Homo sapiens, UniProt P15036 1-469).
T10 sequence: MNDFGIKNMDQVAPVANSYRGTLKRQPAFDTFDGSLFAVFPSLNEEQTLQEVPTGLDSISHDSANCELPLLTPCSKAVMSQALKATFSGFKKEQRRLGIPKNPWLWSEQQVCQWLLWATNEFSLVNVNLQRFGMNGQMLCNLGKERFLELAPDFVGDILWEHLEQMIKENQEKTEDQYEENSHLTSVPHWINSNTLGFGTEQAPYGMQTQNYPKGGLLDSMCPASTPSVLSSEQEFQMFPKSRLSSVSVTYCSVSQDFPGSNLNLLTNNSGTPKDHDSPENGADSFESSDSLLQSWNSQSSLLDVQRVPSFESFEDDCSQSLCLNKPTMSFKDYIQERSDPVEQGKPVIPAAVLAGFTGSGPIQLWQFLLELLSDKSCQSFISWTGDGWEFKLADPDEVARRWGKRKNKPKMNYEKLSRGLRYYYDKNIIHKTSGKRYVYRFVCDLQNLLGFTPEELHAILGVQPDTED
In short, it runs like this: as §1

A further experiment addresses T11, ETV7 (Homo sapiens, UniProt Q9Y603 1-341).
T11 sequence: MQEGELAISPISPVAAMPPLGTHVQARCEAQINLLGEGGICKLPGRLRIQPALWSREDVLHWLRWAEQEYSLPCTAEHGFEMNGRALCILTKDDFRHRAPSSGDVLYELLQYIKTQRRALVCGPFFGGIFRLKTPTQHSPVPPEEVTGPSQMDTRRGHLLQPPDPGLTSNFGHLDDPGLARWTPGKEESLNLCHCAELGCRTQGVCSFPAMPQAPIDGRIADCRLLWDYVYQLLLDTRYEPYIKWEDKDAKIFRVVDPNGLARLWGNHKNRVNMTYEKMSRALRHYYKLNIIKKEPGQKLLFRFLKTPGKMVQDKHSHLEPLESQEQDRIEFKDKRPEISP
In short, it runs like this:
as §1

The target of another experiment is T12, ETV3 (Homo sapiens, UniProt P41162-2 1-143).
T12 sequence: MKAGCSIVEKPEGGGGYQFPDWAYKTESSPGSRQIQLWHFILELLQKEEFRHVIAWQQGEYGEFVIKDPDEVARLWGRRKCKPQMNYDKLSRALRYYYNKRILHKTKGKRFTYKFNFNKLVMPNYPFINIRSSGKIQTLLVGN
In short, it runs like this: as §1

Sequence of ELF1 (P32519 whole entry): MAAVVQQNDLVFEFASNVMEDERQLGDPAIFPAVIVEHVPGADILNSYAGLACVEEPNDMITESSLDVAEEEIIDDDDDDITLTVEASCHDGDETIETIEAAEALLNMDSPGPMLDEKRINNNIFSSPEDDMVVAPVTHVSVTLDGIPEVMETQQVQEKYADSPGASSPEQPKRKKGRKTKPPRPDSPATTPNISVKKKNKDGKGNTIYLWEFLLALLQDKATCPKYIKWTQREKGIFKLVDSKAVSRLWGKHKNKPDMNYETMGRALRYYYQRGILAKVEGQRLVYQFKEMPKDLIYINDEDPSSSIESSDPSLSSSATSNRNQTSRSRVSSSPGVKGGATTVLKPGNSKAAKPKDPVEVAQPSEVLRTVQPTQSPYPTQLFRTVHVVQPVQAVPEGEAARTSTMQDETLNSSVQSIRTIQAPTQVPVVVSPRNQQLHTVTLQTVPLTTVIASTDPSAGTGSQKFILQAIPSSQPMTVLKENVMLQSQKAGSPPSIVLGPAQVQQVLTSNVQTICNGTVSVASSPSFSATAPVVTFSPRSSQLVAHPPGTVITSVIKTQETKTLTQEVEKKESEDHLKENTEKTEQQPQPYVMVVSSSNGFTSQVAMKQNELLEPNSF

With CAGCGC, the binding signal was 1.09 fold enrichment (6-mer frequency, TF over GST control) with FLI1; 1.03 fold enrichment (6-mer frequency, TF over GST control) with ELK1; 1.01 fold enrichment (6-mer frequency, TF over GST control) with GABPA; 1.03 fold enrichment (6-mer frequency, TF over GST control) with ERG; 1.08 fold enrichment (6-mer frequency, TF over GST control) with ELF1; 1.01 fold enrichment (6-mer frequency, TF over GST control) in the experiment with EHF. For the same sequence, the binding signal with SPIB was 1.07 fold enrichment (6-mer frequency, TF over GST control); in the experiment with ELK3, 1.06 fold enrichment (6-mer frequency, TF over GST control); in the experiment with ELK4, 1.06 fold enrichment (6-mer frequency, TF over GST control); in the experiment with ETV2, 1.07 fold enrichment (6-mer frequency, TF over GST control); in the experiment with ETV3L it was 1.09 fold enrichment (6-mer frequency, TF over GST control); in the experiment with ETS2 it was 1.1 fold enrichment (6-mer frequency, TF over GST control). Also, the binding signal in the experiment with ETV7 is 1.02 fold enrichment (6-mer frequency, TF over GST control); with ETV3, 1 fold enrichment (6-mer frequency, TF over GST control).
